# Measured values taken from PubChem BioAssay (NCATS).
# Unmarked numbers belong to inactive results. The rule behind the calls is not given here.
# System: HIV-1 nucleocapsid protein NCp7 (binding to TG oligonucleotide)
# Assay: HIV Nucleocapsid (AID 346);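 note: potency is for inhibitors that block NC binding and lower polarization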
# Conditions: HIV-1 NC / fluorescein-TGTGTGTG probe, fluorescence polarization
# Method in brief: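 NCp7 100 nM + fluorescein TG4xF 10 nM; Hepes pH 7.5/250mM NaCl/1uM ZnCl2/0.004% PEG 20000; 1 hr RT; FP, 45 s exposure; oligo-only wells as negative control.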
# Potency is the fitted concentration of half-maximal effect.
row,SMILES,Potency
1,c1cncc(CNc2nc(-c3ccc4c(c3)OCO4)nc3ccccc23)c1,> 20 µM
2,COc1ccc(CNc2nc(-c3c(C)noc3C)nc3ccccc23)c(OC)c1,> 20 µM
3,CN(C)c1ncc2nc(CCc3ccccc3)c(=O)n(Cc3cccs3)c2n1,> 20 µM
4,Cn1cccc1C(=O)N1CCC2(CCCN(c3ccccn3)C2)CC1,> 20 µM
5,CN(C)c1ncc2nc(-c3ccc(Cl)cc3)c(=O)n(Cc3cccs3)c2n1,> 4 µM
6,COc1ccccc1-c1nccc(NCc2ccccc2)n1,> 20 µM
7,CN(C)c1ccc(-c2nc(NCCN3CCOCC3)c3ccccc3n2)cc1,> 20 µM
8,CN(C)C(=O)c1ccc(-c2cncnc2NC2CCNCC2)cc1,> 20 µM
9,CN1CCN(c2cc(-c3ccccc3C(F)(F)F)ncn2)CC1,> 20 µM
10,O=C(Oc1ccccc1)N1CCC2(CCCN(c3ccncc3)C2)CC1,> 20 µM
11,Cc1noc(C)c1C(=O)N1CCC2(CC1)CN(c1cccc(-c3ccccc3)c1)C2,> 20 µM
12,COc1ncc2nc(CCc3ccccc3)c(=O)n(CCC#N)c2n1,> 20 µM
13,O=C(c1csnn1)N1CCC2(CC1)CN(c1cccc(-c3ccccc3)c1)C2,> 20 µM
14,COc1ccc(CNc2ncnc3ccc(-c4cccc(NS(C)(=O)=O)c4)cc23)c(OC)c1,> 20 µM
15,CCNc1ncc2nc(C)c(=O)n(Cc3cccc(OC)c3)c2n1,> 20 µM
16,O=C(Nc1ccccc1)N1CC[C@@]2(CCCN(C(=O)c3csnn3)C2)C1,> 20 µM
17,COc1ncc2nc(-c3cc(F)cc(F)c3)c(=O)n(C3CC3)c2n1,> 20 µM
18,CC(C)NC(=O)N1CC[C@@]2(CCCN(C(=O)c3cccn3C)C2)C1,> 20 µM
19,COc1cccc(-c2ccc3ncnc(NCCN4CCOCC4)c3c2)c1,> 20 µM
20,O=C(c1csnn1)N1CCC2(CC1)CN(c1ccccn1)C2,> 20 µM
21,COc1ccc(-c2nc3cnc(Nc4ccccc4)nc3n(Cc3cccs3)c2=O)cc1,> 16 µM
22,COc1ccc(C(=O)N2CCC3(CCN(Cc4ccc(C#N)cc4)CC3)CC2)cc1,> 20 µM
23,Cc1noc(C)c1-c1nccc(Nc2ccc(F)cc2)n1,> 20 µM
24,COc1ccccc1CCn1c(=O)c(-c2cccc(F)c2)nc2cncnc21,> 20 µM
